Measurements: PubChem BioAssay AID1835 (Johns Hopkins Ion Channel Center, 2009)
In all, about 2,400 compounds went through this assay and about 750 (31%) were called active. Some of the results follow. Unmarked numbers belong to inactive results.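 How the source made its calls: active means median signal gain over dofetilide-blocked control wells reaching their mean plus 3 SD, so readout 1 at least 0; inactive means the rest.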

What follows are molecules tested against Voltage-gated inwardly rectifying potassium channel KCNH2 (Homo sapiens) (UniProt Q12809) (assay: hERG protection against dofetilide inhibition, confirmation, cell-based, thallium flux, duplicate retest, dofetilide IC70 (AID 1835)). Conditions: hERG cell line, FluxOR thallium flux, dofetilide-blocked; at 10 µM; stronger effect = higher value.
Sequence of Voltage-gated inwardly rectifying potassium channel KCNH2 (Homo sapiens) (Q12809 whole entry, looked up): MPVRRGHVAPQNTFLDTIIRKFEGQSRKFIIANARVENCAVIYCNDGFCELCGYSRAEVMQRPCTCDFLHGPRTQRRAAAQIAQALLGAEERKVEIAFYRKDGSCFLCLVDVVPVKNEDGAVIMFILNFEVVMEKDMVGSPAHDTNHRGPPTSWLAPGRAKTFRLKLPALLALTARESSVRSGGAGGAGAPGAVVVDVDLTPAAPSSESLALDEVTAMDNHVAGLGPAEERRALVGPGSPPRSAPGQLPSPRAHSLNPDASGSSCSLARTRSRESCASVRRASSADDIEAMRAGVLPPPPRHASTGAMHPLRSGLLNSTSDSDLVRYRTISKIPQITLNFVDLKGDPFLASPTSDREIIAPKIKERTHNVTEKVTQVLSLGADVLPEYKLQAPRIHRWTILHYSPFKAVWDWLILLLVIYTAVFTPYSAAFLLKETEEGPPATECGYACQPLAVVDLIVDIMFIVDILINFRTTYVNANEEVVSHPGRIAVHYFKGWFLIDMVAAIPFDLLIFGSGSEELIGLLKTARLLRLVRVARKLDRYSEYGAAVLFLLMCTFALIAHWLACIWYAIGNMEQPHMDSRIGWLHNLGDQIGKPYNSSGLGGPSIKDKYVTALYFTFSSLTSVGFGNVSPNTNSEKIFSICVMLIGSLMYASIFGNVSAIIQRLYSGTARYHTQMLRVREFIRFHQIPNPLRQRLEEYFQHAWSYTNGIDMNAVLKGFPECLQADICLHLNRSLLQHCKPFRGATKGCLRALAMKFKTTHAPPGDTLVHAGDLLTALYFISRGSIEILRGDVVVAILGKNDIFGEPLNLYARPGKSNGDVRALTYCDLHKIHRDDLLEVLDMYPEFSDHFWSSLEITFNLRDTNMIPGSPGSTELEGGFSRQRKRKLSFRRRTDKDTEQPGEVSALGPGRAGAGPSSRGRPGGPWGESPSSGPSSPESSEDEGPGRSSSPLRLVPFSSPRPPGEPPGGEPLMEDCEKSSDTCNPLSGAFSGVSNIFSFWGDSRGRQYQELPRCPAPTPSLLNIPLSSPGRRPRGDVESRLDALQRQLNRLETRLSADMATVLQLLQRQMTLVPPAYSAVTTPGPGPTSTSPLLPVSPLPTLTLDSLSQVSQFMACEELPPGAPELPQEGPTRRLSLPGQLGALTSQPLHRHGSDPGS
Molecule `O=C(Nc1cccnc1)c1cc(-c2cccs2)on1` has an activity increase over dofetilide control, less the hit threshold of -16%.
`CC1Cc2ccccc2N1C(=S)NC(=O)C1(C)CC1(Cl)Cl` (configuration not stated) was tested, and the activity increase over dofetilide control, less the hit threshold was 42% (active).
`Cc1nc(-c2nc(-c3c(C(=O)NNC(=O)c4ccc(Cl)cc4)noc3C)cs2)cs1` was tested, and the activity increase over dofetilide control, less the hit threshold was -17%.
`Cc1ccc2c(c1)c1nnc(SCC(=O)Nc3ccc(N(C)C)cc3)nc1n2CC(=O)O` showed an activity increase over dofetilide control, less the hit threshold of -9%.
`O=[N+]([O-])c1ccc(Nc2ccc(Cl)cc2)nc1` showed an activity increase over dofetilide control, less the hit threshold of -17%.
Work on `O=c1c2ccccc2nc(-c2ccccc2)n1O` yielded an activity increase over dofetilide control, less the hit threshold of -7%.
`COc1ccc(NC(=O)C2CC3CCC2C3)c(OC)c1` (configuration not stated) was tested, and the activity increase over dofetilide control, less the hit threshold was -8%.
Work on `COC(=O)n1c(=S)oc2cc(Cl)ccc21` yielded an activity increase over dofetilide control, less the hit threshold of -13%.
Molecule `O=C(O)C[C@H]1c2cc(F)ccc2S(=O)(=O)N1C1CCCCC1` has an activity increase over dofetilide control, less the hit threshold of -15%.
`O=C(COC(=O)c1cnccn1)c1ccc(Cl)cc1` showed an activity increase over dofetilide control, less the hit threshold of -9%.
For `CC(C)(C)C(=O)NC(=S)N1CCOCC1`, the activity increase over dofetilide control, less the hit threshold was 3% (active).
For `C=CCNc1sc(C(=O)C(C)(C)C)c(N)c1C#N`, the activity increase over dofetilide control, less the hit threshold was -14%.
In the case of `CCc1cc2c(=O)n(CCC(C)C)c(=S)[nH]c2s1`, the activity increase over dofetilide control, less the hit threshold was 71% (active).
In the case of `Oc1c(Br)cc(Br)cc1C=Nc1ccc2[nH]ncc2c1`, the activity increase over dofetilide control, less the hit threshold was -2%.
In the case of `S=c1[nH]c(-c2ccccc2)cs1`, the activity increase over dofetilide control, less the hit threshold was 66% (active).
`CC1CCC(n2c(=S)[nH]c3ccccc3c2=O)CC1` (configuration not stated) was tested, and the activity increase over dofetilide control, less the hit threshold was 22% (active).
With `O=C(Nc1ccccc1C(=O)O)c1ccc(NC(=O)C2CC2)cc1` the activity increase over dofetilide control, less the hit threshold was -2%.
For `Cc1cc(NC(=O)CSc2nc(C3CC3)nc3sc(C)c(C)c23)no1`, the activity increase over dofetilide control, less the hit threshold was 26% (active).
For `O=C(N/N=C/c1ccc(OC(F)F)cc1)C1=COCCO1`, the activity increase over dofetilide control, less the hit threshold was -8%.
For `O=C(O)CSc1nc2ccccc2nc1Cc1ccccc1F`, the activity increase over dofetilide control, less the hit threshold was 5% (active).
`Cc1nn(Cc2ccccc2)c2c1C(c1cccnc1)C(C#N)=C(N)O2` (configuration not stated) was tested, and the activity increase over dofetilide control, less the hit threshold was -6%.
With `CCCCNC1=CC(=O)C(=O)c2ccccc21` the activity increase over dofetilide control, less the hit threshold was -9%.
`Cc1ccc(NC(=O)CSc2nnc(-c3cccnc3)n2-c2ccc(C)cc2)cc1` showed an activity increase over dofetilide control, less the hit threshold of -20%.
`Cc1[nH]c(=S)sc1Cc1ccc(Cl)c(Cl)c1` was tested, and the activity increase over dofetilide control, less the hit threshold was -12%.
`CCN1CCN(CC(=O)c2ccc(OC)cc2)CC1` gave an activity increase over dofetilide control, less the hit threshold of -17%.
Work on `CCOC(=O)c1c(C)cccc1OCC(N)=O` yielded an activity increase over dofetilide control, less the hit threshold of -16%.
`CCN1C(=O)C2(/C(=C(\O)c3ccc4c(c3)OCCO4)C(=O)C(=O)N2CCCOC)c2ccccc21` (configuration not stated) gave an activity increase over dofetilide control, less the hit threshold of -11%.
`COc1ccc2nc(/N=C/c3c(C)[nH]n(-c4ccc(C)cc4)c3=O)sc2c1` was tested, and the activity increase over dofetilide control, less the hit threshold was 62% (active).
With `Cc1cccc(NC(=O)CN2C(=O)S/C(=C\c3ccc(-c4cccc(C(=O)O)c4C)o3)C2=O)c1` the activity increase over dofetilide control, less the hit threshold was 71% (active).
`COCCN1C(=O)C(=O)/C(=C(/O)c2ccc(S(=O)(=O)N3CCOCC3)cc2)C1c1ccc(OC)c(OC)c1` (configuration not stated) gave an activity increase over dofetilide control, less the hit threshold of -17%.
With `Cc1ccc(C(=O)NC(=S)N(C)Cc2ccccc2)cc1` the activity increase over dofetilide control, less the hit threshold was -3%.
`O=C(O)c1ccccc1NC(=O)C1CCN(S(=O)(=O)c2cccc3nsnc23)CC1` showed an activity increase over dofetilide control, less the hit threshold of -3%.
For `CCCCn1c(-c2csc(C(C)C)c2)n[nH]c1=S`, the activity increase over dofetilide control, less the hit threshold was 8% (active).
For `CCOc1ccc(C(=O)N(CN2CCCC2=O)c2ccc(C)cc2)cc1`, the activity increase over dofetilide control, less the hit threshold was 10% (active).
With `CC(C)(C)SCCNC(=O)CN1C(=O)c2ccccc2S1(=O)=O` the activity increase over dofetilide control, less the hit threshold was -4%.
For `CCOC(=O)C1=NN(C(=O)c2ccc(OC)cc2)C(O)(c2ccc(Cl)cc2)C1` (configuration not stated), the activity increase over dofetilide control, less the hit threshold was 81% (active).
For `Cc1sc2nc(CN3CCOCC3)[nH]c(=S)c2c1C`, the activity increase over dofetilide control, less the hit threshold was 92% (active).
In the case of `Cc1cccc(NC(=O)C(=O)NNC(=O)c2ccc(C(C)(C)C)cc2)c1`, the activity increase over dofetilide control, less the hit threshold was 83% (active).
For `COc1ccc(C(=O)NNC(=O)C(=O)Nc2cccc3ccccc23)cc1`, the activity increase over dofetilide control, less the hit threshold was 51% (active).
For `Cc1c(Cl)c([N+](=O)[O-])nn1CC(=O)NCC(C)C`, the activity increase over dofetilide control, less the hit threshold was -20%.
In the case of `CCN(CCCn1c(=S)[nH]c2ncccc2c1=O)c1ccccc1`, the activity increase over dofetilide control, less the hit threshold was -2%.
For `Cc1ccccc1OCC(=O)NNC(=O)c1ccc2c(=O)n3c(nc2c1)CCC3`, the activity increase over dofetilide control, less the hit threshold was -21%.
`CC(C)CCn1c(=S)[nH]c2ncccc2c1=O` was tested, and the activity increase over dofetilide control, less the hit threshold was -1%.
`COC(=O)C1CN(C(=O)COc2ccc(C)c(C)c2)c2ccccc2O1` (configuration not stated) showed an activity increase over dofetilide control, less the hit threshold of -11%.
In the case of `CCc1ccc(S(=O)(=O)NC(=S)NC2CCCCC2)cc1`, the activity increase over dofetilide control, less the hit threshold was 35% (active).
For `Cc1ccc(-c2onc3ccc(Cl)cc23)cc1`, the activity increase over dofetilide control, less the hit threshold was 0%.
In the case of `O=c1oc2ccccc2c2c1nc(C(F)(F)F)n2-c1ccccc1`, the activity increase over dofetilide control, less the hit threshold was -20%.
`Oc1c(N=NC(=S)Nc2ccccc2F)c2ccccc2n1Cc1ccccc1F` was tested, and the activity increase over dofetilide control, less the hit threshold was 19% (active).
In the case of `Cc1cc(C)cc(-n2c(C)cc(/C=N/NC(=O)CN(c3c(C)cccc3C)S(C)(=O)=O)c2C)c1`, the activity increase over dofetilide control, less the hit threshold was -1%.
`CC(C)C(=O)Nc1ccc2c(c1)Cc1cc(NC(=O)C(C)C)ccc1-2` was tested, and the activity increase over dofetilide control, less the hit threshold was -3%.
`Nc1cc(-c2ccc(Br)cc2)[nH]n1` showed an activity increase over dofetilide control, less the hit threshold of -11%.
Molecule `Nc1nc2n(n1)C(=O)CC(c1ccc(Cl)cc1)N2` (configuration not stated) has an activity increase over dofetilide control, less the hit threshold of -10%.
In the case of `C=CCNC(=S)Nc1nc2c(cc1C(=O)OCC)CCCC2`, the activity increase over dofetilide control, less the hit threshold was -4%.
`Cc1nn(C)cc1C(=O)Nc1ccc2c(c1)OCCO2` gave an activity increase over dofetilide control, less the hit threshold of -8%.
`O=C(NC(=S)Nc1ccccc1)c1cncc(C#Cc2ccccc2)c1` showed an activity increase over dofetilide control, less the hit threshold of -8%.
Work on `O=C(C1CC(=O)N(c2ccc3c(c2)OCCO3)C1)N1CCCC(C(F)(F)F)C1` (configuration not stated) yielded an activity increase over dofetilide control, less the hit threshold of -15%.
In the case of `COc1cccc2sc(Nc3nnc(-c4cccs4)o3)nc12`, the activity increase over dofetilide control, less the hit threshold was 52% (active).
Work on `Cc1ccc(NC(=S)N2CCN(c3ccccc3F)CC2)c(C)c1` yielded an activity increase over dofetilide control, less the hit threshold of -8%.
For `O=c1oc2ccccc2c(Cl)c1CN1CCCCC1`, the activity increase over dofetilide control, less the hit threshold was 2% (active).
`CCOC(=O)c1c(NC(=S)NC)sc2c1CC(C)(C)SC2` was tested, and the activity increase over dofetilide control, less the hit threshold was 79% (active).
In the case of `CCOC(=O)c1c(-c2ccccc2)csc1NC(=S)NC`, the activity increase over dofetilide control, less the hit threshold was 7% (active).
In the case of `Cc1ccc(NC(=O)c2ccc(NC3=NC4CS(=O)(=O)CC4S3)cc2)cc1` (configuration not stated), the activity increase over dofetilide control, less the hit threshold was -14%.
With `COc1ccc(C2N=C(c3ccccc3)C(C)(C)N2O)cc1` (configuration not stated) the activity increase over dofetilide control, less the hit threshold was -16%.
In the case of `CCCOc1ccc(OC(=O)c2ccc(Br)o2)cc1`, the activity increase over dofetilide control, less the hit threshold was 14% (active).
Work on `Cc1ccc(NC(=O)c2cc(-c3ccc4c(c3)OCO4)on2)cc1` yielded an activity increase over dofetilide control, less the hit threshold of -6%.
`Cc1ccc(O)c(Sc2cc(C)ccc2O)c1` gave an activity increase over dofetilide control, less the hit threshold of -34%.
Work on `Cc1cccc(NC(=S)NNC(=O)c2csc3c2CCC(C)C3)c1` (configuration not stated) yielded an activity increase over dofetilide control, less the hit threshold of -3%.
